Screening data: PubChem, several laboratories
esBAF inh: inhibitors of esBAF chromatin remodeling in mouse ES cells; actives 2% (n = 350,000); reporter increase, % at 12.5 µM; AID 602393; Bmi1-luciferase knock-in reporter, 24 h; 100% = twice the neutral-well signal; in the data active = activation above about 40%; inconclusive = no clear call, values can overlap the other calls;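 note: 0% = median of the plate's neutral control wells and 100% = double that signal; a rise in the Bmi1 reporter signal indicates esBAF inhibition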
Wnt bcat act: activates Wnt/beta-catenin signaling in a reporter cell assay. activator, plate reader. activation, % at 9.35 µM. actives 1.2% (n = 300,000); in the data active = activation above about 30%, passing the limit was not always enough; inconclusive = no clear call, values can overlap the other calls;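 note: 0% = neutral control wells and 100% = positive control wells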
HSF1 inh: HSF1 inhibition; NIH3T3-HGL HSE-luciferase, MG132-induced, luminescence 8 h; stronger effect = lower value; activity change, negative = inhibition, % at 7.5 µM (by protocol); actives 0.77% (n = 300,000); AID 2098;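 active = more than half of replicate wells show activity change below -50%, luminescence cut by over half; inconclusive = some wells, but at most half, below -50%; inactive = no replicate well below -50%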;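 note: luciferase reports HSF-1 transcriptional activity via heat shock element; 0% = median of DMSO wells and -100% = zero luminescence signal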
HSF1 activator: increases HSF-1 driven luciferase reporter signal. NIH3T3-HGL HSF-1 luciferase reporter, MG132, 8 h; 100% = twice DMSO control signal. activation, % at 9 µM. actives 1.7% (n = 300,000);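 active = mean replicate activation of at least 50% with a set share of replicates each reaching 50%; inconclusive = only one of those two conditions met; inactive = mean below 50% and too few replicates reaching it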;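 note: 0% = median of the neutral control wells and 100% = twice that signal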
SMARCA2 act: activators of SMARCA2 function; MG213 cells, MMTV-luciferase reporter, dexamethasone, overnight; activation, % at 9.1 µM; actives 1% (n = 370,000); AID 652017; in the data active = activation above about 7.8%;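 note: 0% = vehicle wells and 100% = reference activator wells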
MITF act: MITF TRPM1 promoter activation in melanoma cells | AID 588334 | actives 0.75% (n = 300,000) | SK-MEL-5 TRPM1-promoter luciferase, 24 h; % of positive control, neutral wells = 0 | activation, % at 12.5 µM;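 active = mean activation of at least 80% with every replicate also reaching 80%; inconclusive = mean reaches 80% but some replicate falls short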;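 note: 0% = neutral control wells and 100% = parthenolide positive control wells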
An asterisk follows results filed as active; ? = inconclusive; . = not tested or not shown. Only some compounds are listed: those with a hit (about 4.3% of all), similar ones and a draw of the others.

SMILES	esBAF inh	Wnt bcat act	HSF1 inh	HSF1 activator	SMARCA2 act	MITF act
CC(C)NC(=O)N(C)C[C@@H]1Oc2cc(C#Cc3ccccn3)ccc2S(=O)(=O)N([C@@H](C)CO)C[C@@H]1C	0	.	.	.	.	.
O=C(Cc1cccs1)NCc1ccc(Cl)cc1Cl	66*	27	36	47	6	.
CC(C)(C)c1csc(N/N=C/c2ccc(O)cc2)n1	?	11	16	44	0	97*
C[C@@H]1CN([C@@H](C)CO)C(=O)c2cc(-c3ccccc3)cnc2O[C@@H]1CN(C)Cc1ccccn1	-11	.	.	.	.	.
O=c1c2ccccc2nc(SCc2nc3ccccc3s2)n1CCCO	36	41*	41	47	6	74
COc1ccc(C2=NN(C(N)=S)C(c3ccccc3)C2)cc1 (centres undefined)	.	17	23	49	2	24
COc1ccc(CN(C)C[C@H]2OCCCC[C@@H](C)Oc3ccc(NC(=O)c4ccccc4)cc3C(=O)N([C@@H](C)CO)C[C@@H]2C)cc1	1	.	.	.	.	.
COc1ccc(N=Cc2c(O)[nH]c3ccccc23)cc1	7	59*	40	63*	1	50
COc1cccc2[nH]c(=O)c(-c3ccccc3)cc12	56	21	6	47	5	105*
COc1cc(CCCN2C(=S)NC[C@H]2Cc2ccc(O)cc2)cc(OC)c1OC	-4	-1	-2	-7	-1	-11
O=C(Nc1ccc(Br)cc1)NC1CCCCCCC1	.	47*	19	50	5	?
CC(C)(C)C1CCc2sc(-c3nnc(CCl)o3)cc2C1 (centres undefined)	.	5	6	32	-1	16
CCOc1cccc2cc(-c3csc(NC(=O)CCC(=O)NCCN4CCCCC4C)n3)c(=O)oc12 (centres undefined)	14	-1	14	21	7.9*	110*
O=C(NN=Cc1ccccc1O)C1CC1	6	-3	.	.	2	3
CCOc1cccc2cc(C(=O)N3CC(C)OC(C)C3)c(=O)oc12 (centres undefined)	-12	-1	-2	7	1	-2
O=C(Nc1ccc(Cl)cc1)N1C[C@H]2[C@@H](c3ccccc31)[C@@H](CO)N2CC1CCCCC1	12	.	.	.	.	.
Cc1ccc(O)c(C(=O)c2cnn(-c3ccccc3)c2)c1	50*	14	1	4	3	8
CCOc1ccc(N2CC(C(=O)Nc3ccc4c(c3)OCCO4)CC2=O)cc1 (centres undefined)	-30	-4	-65*	-67	-4	-3
Fc1ccc(Oc2ccnc(Cl)n2)c(Cl)c1	.	44*	-6	-8	-2	.
CO[C@@H]1CN(C)C(=O)c2ccc(NS(=O)(=O)c3cn(C)cn3)cc2OC[C@H](C)N(Cc2cccc(F)c2)C[C@@H]1C	1	.	.	.	.	.
CC(C)NC(=O)Nc1ccc2c(c1)C(=O)N([C@@H](C)CO)C[C@@H](C)[C@@H](CN(C)C(=O)c1ccccc1)OCCCC[C@@H](C)O2	1	.	.	.	.	.
COCC(=O)Nc1ccc2c(c1)OC[C@@H](C)N(C(=O)COC)C[C@H](C)[C@H](OC)CN(C)C2=O	-1	.	.	.	.	.
CCCC[C@@H]1C[C@H]1[C@@H](NC(=O)c1ccco1)c1ccc(Cl)cc1	-7	-4	-82*	-84	0	9
CCOc1ccc(-c2nnc(SCC(=O)N3CCCC3)o2)cc1	53*	3	6	8	0	28
CCNC(=O)COc1ccc(-c2ccccc2)cc1	19	40*	12	33	-1	.
SMILES	esBAF inh	Wnt bcat act	HSF1 inh	HSF1 activator	SMARCA2 act	MITF act
O=C(NC(=S)Nc1ccc2nc[nH]c2c1)c1ccccc1	55*	17	21	29	1	102*
CCC(=O)N(C)C[C@@H]1Oc2cc(/C=C/c3ccccc3)ccc2S(=O)(=O)N([C@H](C)CO)C[C@H]1C	4	.	.	.	.	.
C[C@@H]1CN([C@@H](C)CO)C(=O)c2cc(C#CC3CCCC3)cnc2O[C@H]1CN(C)S(C)(=O)=O	0	.	.	.	.	.
Cn1c(CCN2CCCCC2)nc2cc(NC(=O)Nc3ccccc3)ccc21	23	4	59	58*	2	30
C[C@H]1CN([C@@H](C)CO)C(=O)c2cc(NC(=O)C3CC3)ccc2O[C@@H]1CN(C)S(=O)(=O)c1ccc(F)cc1	0	.	.	.	.	.
CNC[C@H]1OCCCC[C@@H](C)Oc2ccc(NS(=O)(=O)c3ccc(C)cc3)cc2C(=O)N([C@H](C)CO)C[C@H]1C	-5	.	.	.	.	.
CN(c1ccccc1)c1ncccn1	-3	9	-89*	-91	-2	.
O=C(Nc1ccc2oc(-c3ccncc3)nc2c1)c1ccccc1F	39	.	10	3	1	40
O=C(O)c1ccc(N/N=C/c2cccc3cccnc23)cc1	.	41*	-4	-9	1	66
O=C(CSc1nnc(C2CC2)n1C1CC1)c1cccs1	4	4	.	.	-2	0
c1cncc(-c2nc(-c3ccc4c(c3)OCCO4)cs2)c1	8	0	32	64*	2	21
CC1=CC(=C2C(=O)c3ccccc3C2=O)C=C(C)N1C	.	.	14	23	1	52
CCOC(=O)C1=C(c2ccccc2)NC(N)=NC1c1ccc(OCc2ccc(Cl)cc2)c(OC)c1 (centres undefined)	.	14	38	71*	1	-37
C[C@H]1CCCCO[C@@H](CN(C)C(=O)c2ccncc2)[C@@H](C)CN([C@@H](C)CO)C(=O)c2cc(NS(=O)(=O)c3ccccc3)ccc2O1	-8	.	.	.	.	.
C[C@H]1CN([C@@H](C)CO)C(=O)c2cc(/C=C/c3ccccc3)cnc2O[C@H]1CN(C)C(=O)c1ccccc1	-1	.	.	.	.	.
CC=Cc1ccc2n(c1=O)C[C@@H]1[C@@H](CO)[C@H](C(=O)NCC(F)(F)F)N(CC)[C@H]21 (mixture of isomers)	5	.	.	.	.	.
C/C=C/c1ccc([C@@H]2[C@@H](CO)N(C(C)=O)[C@H]2CN(CC)C(=O)CN(C)C)cc1	-2	.	.	.	.	.
COc1cccc(-c2nc(=S)c3c(n2Cc2ccco2)CCCC3)c1	-3	.	114	124*	0	-7
O=C(C[C@H]1CC[C@H](NC(=O)Nc2cc(F)ccc2F)[C@H](CO)O1)NCc1ccccn1	-1	.	.	.	.	.
Cc1cccc(NC(=O)c2n[nH]c([N+](=O)[O-])c2Br)c1C	13	45*	19	32	1	79
CCCn1cnc2c(cnn2-c2ccc(F)cc2)c1=O	52*	.	16	14	-2	38
CCN(CC)S(=O)(=O)c1ccc(Nc2ccc(-c3ccc4c(c3)OCCO4)nn2)cc1	.	1	-7	7	8.6*	45
COc1cccc(C(=O)Nc2ccc3c(c2)C(=O)N(C)C[C@H](OC)[C@@H](C)CN(C(C)=O)[C@H](C)CO3)c1	-1	.	.	.	.	.
O=C(Nc1ccc2ccccc2n1)c1ccc(Cl)cc1	26	44*	31	60*	3	64
O=C(N[C@H]1CC[C@H](CCNC(=O)C2CCOCC2)O[C@H]1CO)c1ccccn1	1	.	.	.	.	.
Cc1ccc(Cn2nnc(C(=O)Nc3cccc(C)c3C)c2N)cc1	12	-4	0	6	-2	4
